Measurements taken from ChEMBL document CHEMBL4296182, “CO-ADD screening of NIH NCI Diversity Set V”.
For part of these data: Measured potencies and affinities stand elsewhere.

Experiments:
Staphylococcus aureus = experiment: Antibacterial activity against Staphylococcus aureus MRSA ATCC 43300 (CO-ADD:GP_020); MIC in CAMBH media using NBS plates, by Resazurin F(560/590); assay type: functional; settings: Concentration 20 uM, ASSAY_TEST Inhibition of Bacterial Growth, detection method Resazurin, Fluorescence (ex560/em590), MEDIA CAMHB, plate type 384well, CORNING #3640, time 18 hr
Acinetobacter baumannii = experiment: Antibacterial activity against Acinetobacter baumannii ATCC 19606 (CO-ADD:GN_034); MIC in CAMBH media using NBS plates, by Resazurin F(560/590); assay type: functional; settings: Concentration 20 uM, ASSAY_TEST Inhibition of Bacterial Growth, detection method Resazurin, Fluorescence (ex560/em590), MEDIA CAMHB, plate type 384well, CORNING #3640, time 18 hr
Escherichia coli = experiment: Antibacterial activity against Escherichia coli ATCC 25922 (CO-ADD:GN_001); MIC in CAMBH media using NBS plates, by Resazurin F(560/590); assay type: functional; settings: Concentration 20 uM, ASSAY_TEST Inhibition of Bacterial Growth, detection method Resazurin, Fluorescence (ex560/em590), MEDIA CAMHB, plate type 384well, CORNING #3640, time 18 hr
Klebsiella pneumoniae = settings: Concentration 20 uM; ASSAY_TEST Inhibition of Bacterial Growth; detection method Absorption (OD600); MEDIA CAMHB; plate type 384well; NBS; CORNING #3640; time 18 hr
Candida albicans = settings: 20 µM
Cryptococcus neoformans = settings: Concentration 20 uM; ASSAY_TEST Inhibition of Fungal Growth; detection method Resazurin; Absorption (OD600-OD570); plate type 384well; NBS; CORNING #3640

Row | SMILES | Inhibition (Staphylococcus aureus) | Inhibition (Acinetobacter baumannii) | Inhibition (Escherichia coli) | Inhibition (Klebsiella pneumoniae) | Inhibition (Candida albicans) | Inhibition (Cryptococcus neoformans)
1 | C=C1C/C(=C/C)C(=O)O[C@@H]2CCN3CC=C(COC(=O)[C@]1(C)O)[C@H]23 [SENECIPHYLLINE] | 11.97% | -14.61% | -0.27% | 22.67% | -1.29% | -12.96%
2 | O=C(Oc1ccccc1)N(c1ccccc1)c1ccccc1 | 13.05% | 1.09% | 9.21% | 3.21% | 5.51% | -11.03%
3 | CN1CCN(c2nc(N)c(Br)c(Cl)n2)CC1 | 8.04% | 10.68% | 2.4% | 16.05% | 2.84% | -7.43%
4 | CC(C)(C)n1cc(C(=O)c2ccccc2)cc1-c1ccccc1 | 20.55% | 13.8% | 7.58% | 11.31% | 3.13% | -8.32%
5 | O=C1CN=C(c2ccc[nH]2)c2cc(Cl)ccc2N1 | 5.67% | 14.08% | -2.95% | 17.48% | 0.21% | -5.64%
6 | O=C(O)CCCC[C@@H]1SC[C@@H]2NC(=O)N[C@@H]21 [BIOTIN] | 10.18% | -16.1% | 8.51% | 5.79% | 1.63% | -9.23%
7 | Cc1c(C(=O)c2ccccc2)c2ccccc2n1C | 14.29% | -0.59% | 13.79% | 4.42% | 1.53% | -16.28%
8 | CN1CCN(c2nc(N)cc(O)n2)CC1 | -8.8% | 13.73% | 3.5% | 7.87% | 7.43% | -4.09%
9 | C[C@H]1CC[C@@]2(C)[C@@H](CC[C@@H]3[C@@H]2CC[C@]2(C)[C@@H](O)CC[C@@H]32)C1 | 19.61% | 5.34% | 2.81% | 23.84% | 9.51% | -1.26%
10 | c1ccc(C2NCCc3[nH]cnc32)cc1 (configuration not stated) | 1.04% | -8.45% | -9.57% | 10.31% | 0.7% | 13.69%
11 | O=P(OC1=CCCCC1)(c1ccccc1)c1ccccc1 | 2.77% | -7.09% | 6.17% | 9.43% | 4.11% | -2.72%
12 | C=CCNC(=S)Nc1ccc(OC(=O)Nc2ccc(Cl)c(Cl)c2)cc1 | 9.35% | 4.81% | 5.81% | 5.22% | 2.25% | -4.79%
13 | O=[N+]([O-])c1cc([As](=O)(O)c2ccc(O)c([N+](=O)[O-])c2)ccc1O | 9.78% | 5.09% | 4.17% | 5.87% | -1.08% | -7.3%
14 | O=S(=O)(F)c1ccc2nc(-c3cccc(Sc4ccccc4)c3)cc(Cl)c2c1 | 0.33% | -14.47% | 10.15% | 9.08% | 7.93% | -2.04%
15 | O=C(Nc1ccc(F)cc1)Oc1cccnc1O | 10.32% | 2.12% | 1.72% | 11.14% | 5.85% | -4.36%
16 | O=c1nc(C(F)(F)C(F)(F)C(F)(F)F)[nH]o1 | 8.37% | 8.1% | -1.78% | 12.08% | 3.43% | -2.86%
17 | CC(C)OC1CCCC(O)C1CC(=O)O (configuration not stated) | 1.66% | -13.22% | 6.88% | -1.53% | -0.2% | -7.06%
18 | O=C(CF)N(O)c1ccc(/C=C/c2ccccc2)cc1 | -10.86% | -11.91% | 10.97% | 1.67% | 12.6% | -7.92%
19 | CC12CCC3C(CCC4Cc5[nH]c6ccccc6c5CC43C)C1CCC2O (configuration not stated) | -0.19% | -0.61% | 16.15% | 10.81% | -1.61% | -15.22%
20 | Cc1cc(OCCN2CC2)c2ccccc2n1 | 14.36% | -8.46% | 11.83% | 5.11% | -2.14% | -8.85%
21 | Cc1ccccc1NC(=O)Oc1cccc(OC(=O)c2ccccc2)c1 | 23.15% | 5.34% | 4.68% | 11.95% | 0.43% | -5.38%
22 | CC(CC(C#N)(c1ccccc1)c1ccccc1)N1CCCCC1 (configuration not stated) | -22.27% | -8.26% | -18.71% | 1.48% | 0.01% | 28.3%
23 | CN1CCc2cc3c(cc2C1)OCO3 | -5.07% | -14.77% | 11.12% | 3.04% | 1.35% | -8.47%
24 | CC(=O)O.CCC(N)Cc1c[nH]c2ccccc12 (configuration not stated) [ETRYPTAMINE ACETATE] | 10.71% | -7.1% | 6.98% | 14.32% | 2.48% | -7.72%

Row | SMILES | Inhibition (Staphylococcus aureus) | Inhibition (Acinetobacter baumannii) | Inhibition (Escherichia coli) | Inhibition (Klebsiella pneumoniae) | Inhibition (Candida albicans) | Inhibition (Cryptococcus neoformans)
25 | CCC(CO)NC(=O)C1C=C2c3cccc4[nH]cc(c34)CC2N(C)C1 (configuration not stated) | 1.02% | 14.09% | -11.63% | 10.28% | -0.04% | 5.57%
26 | C/C=C(/C)C(=O)O[C@H]1CCN2CC=C(COC(=O)[C@@](O)([C@H](C)OC)C(C)(C)O)[C@H]12 | 10.77% | -8.86% | 10.49% | 12.46% | -1.68% | -5.72%
27 | COc1ccc(OC(=O)Nc2ccc([N+](=O)[O-])cc2OC)cc1 | 18.29% | 11.17% | 1.72% | 8.07% | -1.5% | -6.88%
28 | O=C1CC(c2ccc(O)cc2)Oc2cc(O)cc(O)c21 (configuration not stated) | 9.17% | 6.14% | -5.6% | 10.18% | 4.1% | -1.84%
29 | CN(C)P(=O)(N(C)C)N1CC1 | 13.5% | -2.37% | 15.32% | 12.98% | -1.16% | -11.15%
30 | O=c1cccc2n1C[C@H]1CNC[C@H]2C1 | 0.43% | -9.28% | 4.51% | 2.72% | 0.25% | -10.24%
31 | CCCCOP(=O)(OCCCC)C1(C)CC(=O)CC(C)(C)C1 (configuration not stated) | 5.73% | -6.49% | -5.15% | 23.67% | 1.05% | -15.51%
32 | COC(=O)c1nc(-c2ccc3c(n2)C(=O)C(N)=C(OC)C3=O)c(N)c(-c2ccc(OC)c(OC)c2O)c1C | -0.84% | -9.1% | 8.8% | 8.38% | -0.15% | 0.31%
33 | NN=C1C(Cl)=C(Cl)C(Cl)=C1Cl | -27.05% | -7.11% | -15.84% | 1.32% | 38.7% | 5.21%
34 | CCN1CC2C3CCC(C)(O3)C2C1 (configuration not stated) | 2.81% | -6.99% | 12.74% | 12.11% | 0.39% | -3.82%
35 | CCOP(=O)(OCC)/C(C#N)=C/c1ccc(-c2ccc(F)cc2F)o1 | 7.13% | -5.44% | 9.56% | 5.2% | 10.3% | -6.44%
36 | O=C1NC(=O)C(=Cc2ccc3ccccc3c2)C(=O)N1 | 0.11% | 10.33% | -2.67% | 19.68% | 25.6% | -7.82%
37 | c1cnc2c(c1)ccc1ncccc12 | 9.5% | -5.64% | 9.97% | 12.45% | 0.86% | -4.19%
38 | CN1C(=O)CC[C@@]2(C)C1=CC[C@@H]1[C@@H]2CC[C@@]2(C)[C@H]1CC[C@]2(C)O | 8.7% | -5.24% | 22.22% | 11.27% | -0.13% | -18.95%
39 | Cc1ccc(N2C(=O)C(=CN)C(=O)N(c3ccc(C)cc3)C2=O)cc1 | 17.58% | 4.93% | 4.14% | 11.65% | -1.3% | -7.68%
40 | COc1ccccc1[As](=O)(O)CC(O)COc1ccc(Cl)cc1Cl (configuration not stated) | 12.48% | -14.57% | 17.37% | 8.74% | -1.45% | -2.68%
41 | [Cl-].c1ccc(-c2nn(-c3ccccc3)[n+](-c3ccccc3)n2)cc1 [TETRAZOLIUM RED] | -10.8% | -19.48% | 7.25% | 5.91% | 0.89% | -6.85%
42 | COc1ccccc1NC(=O)Oc1cccc(OC(=O)c2ccccc2)c1 | 4.53% | -1.36% | -8.4% | 19.47% | 8.34% | -0.97%
43 | O=C(O)CN1C(=O)CN=C(c2ccccn2)c2cc(Cl)ccc21 | 15.35% | 8.33% | -0.79% | 10.65% | 1.18% | 0%
44 | CC(=O)OC1CCC2(C)C(CCC3C2CC(=O)C2(C)C3CC(N3CC3)C2C(C)=O)C1 (configuration not stated) | -6.66% | -5.39% | 9.74% | 4.84% | -0.96% | -1.15%
45 | COc1ccc2c3c1O[C@H]1C[C@@H](O)C=C[C@@]31CCN(C)C2 [GALANTAMINE] | 2.8% | 5.17% | -15.55% | 17.41% | 7.99% | 22.63%
46 | CN1CCCC1c1ccc(O)nc1 (configuration not stated) | 23.44% | -7.12% | 16.87% | 15.46% | -1.49% | -7.69%
47 | CC1(C)NC(=S)C(C)(C)N1N=O | 8.42% | -13.11% | 8.85% | 8.33% | 5.47% | -2.68%
